# M1 PAM parental: counter-screen for M1 PAMs: effect in parental CHO-K1 cells; ATP EC20, Fluo-8 calcium fluorescence; 0% at ATP EC20, 100% at ATP max; activation, % at 3 µM; hit rate 0.02% among 360,000; AID 602247;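 active means activation above the run cutoff, the mean activation of all test compounds plus 3 SD, cut at about 40% in these data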;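 further: peak over basal fluorescence ratio in a 140 s read after ATP addition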
# CHRM1 agonist: activates human CHRM1 receptor | activation, % at 3 µM | CHO-K1 hM1, Fluo-8 calcium fluorescence, agonist mode; 0% DMSO, 100% acetylcholine EC100 | hit rate 0.33% among 360,000;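 active means activation above the run's mean compound activation plus 3 SD, cut at about 16% in these data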;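 further: peak over basal fluorescence ratio within a 140 s kinetic read after compound addition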
# Target sequence (P11229 whole entry, looked up): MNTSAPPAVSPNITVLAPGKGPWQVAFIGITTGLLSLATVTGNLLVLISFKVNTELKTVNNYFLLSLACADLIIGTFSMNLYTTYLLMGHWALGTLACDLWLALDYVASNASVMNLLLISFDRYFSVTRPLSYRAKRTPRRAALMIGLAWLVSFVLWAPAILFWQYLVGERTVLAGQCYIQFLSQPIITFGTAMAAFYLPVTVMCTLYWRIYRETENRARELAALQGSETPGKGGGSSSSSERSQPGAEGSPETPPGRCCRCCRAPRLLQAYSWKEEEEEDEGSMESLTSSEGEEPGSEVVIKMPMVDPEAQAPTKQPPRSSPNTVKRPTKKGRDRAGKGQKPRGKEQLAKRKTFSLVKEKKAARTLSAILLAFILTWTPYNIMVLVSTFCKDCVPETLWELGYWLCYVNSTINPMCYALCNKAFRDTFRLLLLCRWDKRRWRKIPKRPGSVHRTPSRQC
# M1 ag parental: M1 agonist counterscreen hit in parental CHO-K1 cells; Fluo-8 calcium fluorescence; scaled to maximal ATP response, vehicle zero; hit rate 0.48% among 360,000; activation, % at 3 µM; in the data active means activation above about 15%;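 further: untransfected CHO-K1 host cells lacking M1 receptor as counterscreen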
# CHO-K1 Ca antag: nonselective inhibitor or artifact in parental CHO-K1 cells; ATP-induced calcium, Fluo-8 fluorescence; inhibition, % at 3 µM; hit rate 0.6% among 360,000; AID 602250;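 active means inhibition above a per-plate cutoff, the plate's mean sample inhibition plus 3 SD, cut at about 24% in these data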;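 further: 0% = DMSO plus EC80 ATP and 100% = DMSO alone without ATP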
# CHRM1 PAM: potentiates human M1 receptor response to acetylcholine; AID 588819; CHO-K1 hM1, Fluo-8 calcium fluorescence, ACh EC20; 0% = ACh EC20, 100% = maximal ACh; activation, % at 3 µM; hit rate 0.088% among 360,000; in the data active means activation above about 19%, passing the limit was not always enough
# M1 antag: human CHRM1 antagonism; P11229; hit rate 1.3% among 360,000; CHO-K1 hM1, Fluo-8 calcium fluorescence, ACh EC80 antagonist; inhibition, % at 3 µM;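 active means percent inhibition above its own plate's cutoff, namely the mean of that plate's compound wells plus 3 SD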;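 further: peak over basal fluorescence ratio during 140 s after agonist addition; 0% = ACh EC80 plus DMSO and 100% = DMSO alone without agonist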
# Numbers without * were called inactive; nt = not tested or not shown. Rows were chosen to be rich in hits. Some 2.3% of all compounds tested hit in one or more screens of this group.
SMILES,M1 PAM parental,CHRM1 agonist,M1 ag parental,CHO-K1 Ca antag,CHRM1 PAM,M1 antag
COc1ccc(C(CNC(=O)c2ccc3c(c2)CCC3)N(C)C)cc1 (stereo not given),-16,-9,1,-12,1,5
Clc1ccc(CCNCc2ccncc2)c(Cl)c1,0,0,16*,-2,10,-17
CN(C)C(CNC(=O)Cc1c(Cl)cccc1Cl)c1ccccc1 (stereo not given),8,-16,0,6,-37,96*
CN1/C(=C\C=C2C(=O)NC(=S)NC2=O)C(C)(C)c2ccccc21,-9,63*,54*,22,-26,27*
O=C1NCN(c2ccccc2)C12CCN(C(c1ccccc1)c1nnnn1-c1ccc3c(c1)OCCO3)CC2 (stereo not given),0,17*,1,6,20,5
COc1ccc(N2C(=O)/C(=C/c3ccc(N(C)C)o3)C(=O)NC2=S)cc1,7,1,4,0,-1,-3
COC(=O)C1=C(c2cccc(OCc3ccccc3)c2)C[C@@H]2CC[C@H]1N2C(=O)NCc1ccc(C(F)(F)F)cc1,11,-3,1,-15,-2,9
CCC(=NCCCn1ccnc1)c1c(O)n(-c2ccc(OC)cc2)c(=O)[nH]c1=O,10,1,0,-6,16,-5
O=[N+]([O-])c1ccc(N2CCNCC2)cc1N1CCCCC1,21,-16,2,-13,4,-9
CCCCn1nnnc1C(c1cccs1)N1CCC2(CC1)C(=O)NCN2c1ccccc1 (stereo not given),2,-2,1,10,0,1
Clc1ccc(CNC2CN3CCC2CC3)cc1 (stereo not given),20,-8,0,-10,0,-11
C[N+](C)(C)Cc1ccccc1,-3,76*,1,2,-29,56
COc1cc(CNCCc2c[nH]c3ccccc23)cc(OC)c1,-1,-4,2,25*,-3,6
COc1ccc(C(=O)C2CCCN(CC3CCCCC3)C2)cc1OC (stereo not given),0,-11,0,0,-33,78*
FC(F)(F)c1ccc2c(c1)N(CCCN1CCN(CCCl)CC1)c1ccccc1S2,10,-5,0,4,-18,42*
CC1CC(C)OP(=O)(OCCC#N)O1 (stereo not given),1,1,0,-8,7,-15
O=c1[nH]c(=S)n(Cc2ccc(F)cc2)c(O)c1/C=N/N1CCCCC1,12,27*,1,-3,-9,14
COc1ccc(CN2CCCC(C(=O)c3cccc(Cl)c3)C2)cc1 (stereo not given),13,-5,2,-10,-27,42*
CCCC1(CCO)C(=O)NC(=S)NC1=O,10,0,0,-8,10,-16
c1ccc(C(OCCN2CCNCC2)c2ccccc2)cc1,32,-6,1,-22,-20,70*
O=C1NC(=O)C(=Cc2ccc(OCC(=O)N3CCOCC3)cc2)C(=O)N1,-15,-3,0,29*,-1,-16
CCCn1ncc(CN2CCCC(C(=O)c3cccc(OC)c3)C2)c1C (stereo not given),16,-14,0,-5,-34,94*
CC[N+]12CCC(CC1)C(C(O)(c1ccccc1)c1ccccc1)C2 (stereo not given),22,-6,1,-13,-23,98*
CCCc1c(C)nc(SCC(=O)C(C)(C)C)nc1OC(=O)N(C)C,8,-3,2,-6,-1,8
CC(C)(C)c1cc(C=C(C#N)C#N)cc(C(C)(C)C)c1O,6,11,10,31*,-15,45
SMILES,M1 PAM parental,CHRM1 agonist,M1 ag parental,CHO-K1 Ca antag,CHRM1 PAM,M1 antag
Cc1ccc(S(=O)(=O)NP(=O)(Oc2ccccc2)Oc2ccccc2)cc1,12,2,0,-17,10,-8
Cc1ccc(-c2cc(-c3ccc(C)cc3)[n+](-c3ccc(C(=O)[O-])cc3)c(-c3ccc(C)cc3)c2)cc1,-3,9,0,-14,12,-5
CC(=O)Nc1cccc([As](=O)(c2cccc(NC(C)=O)c2)c2cccc(NC(C)=O)c2)c1,1,0,0,-12,15,-17
Nc1c(C(=O)NCCc2ccccc2)c2nc3ccccc3nc2n1CCN1CCOCC1,12,-5,2,5,3,10
C[C@]12CCC3C(CC[C@@H]4C[C@@H](O)CC[C@]34C)C1CC[C@@H]2O (stereo not given in full),4,-2,1,-7,0,-7
Nc1ccc2ccc3cccc[n+]3c2c1,20,10,32*,-9,-12,22
Cc1ccccc1CC(=O)N(CCN(C)C)CC1CCCN(Cc2ccccc2F)C1 (stereo not given),-9,-8,0,-4,2,-1
COc1cccc(C(=O)C2CCCN(Cc3cnn(C(C)C)c3)C2)c1 (stereo not given),20,-10,1,-8,-12,8
Cc1cc(-c2ccccc2)cc(-c2ccccc2)[n+]1CCc1ccccc1,12,-10,1,12,-25,60*
COc1ccc(N2C(=O)NC(=O)/C(=C\c3cn(C)c4ccccc34)C2=O)cc1,37,-2,32*,42*,0,1
Cc1cccc(CN2CCCC(C(=O)c3ccc(C(F)(F)F)cc3)C2)n1 (stereo not given),-10,-12,0,10,-29,24
O=C(Cn1ncn2c(cc3cc(F)ccc32)c1=O)N1CCC2(CC1)OCCO2,3,-1,1,-6,6,-13
Fc1ccc(C(OCCN2CCCC2)c2ccc(Br)cc2)cc1 (stereo not given),8,-8,2,-4,-23,81*
COC(=O)C1=C(c2cccc3c2S(=O)(=O)c2ccccc2-3)C[C@@H]2CC[C@H]1N2C(=O)N1CCc2cc(OC)c(OC)cc2C1,12,-5,5,-12,-6,16
O=C(c1ccc2c(c1)OCO2)C1CCCN(Cc2ccc(F)c(F)c2)C1 (stereo not given),15,-7,0,-12,-24,70*
CCCC(CCC)C(=O)OC[N+](C)(C)CCOC(=O)C(O)(c1ccccc1)C1CCCC1 (stereo not given),3,-12,0,0,-31,99*
COc1ccc(-n2nnnc2C(c2ccnc3ccccc23)N2CCC(n3c(=O)[nH]c4ccccc43)CC2)cc1 (stereo not given),20,-6,2,-4,-6,-10
C[N+]1(C)[C@@H]2CC[C@H]1CC(OC(=O)C(CO)c1ccccc1)C2 (stereo not given in full),9,-6,0,5,-26,99*
COC(=O)C1=C(c2ccccc2)C[C@@H]2CC[C@H]1N2C(=O)NCc1ccccc1,-6,-10,0,-6,9,-12
COc1cc(C[C@@H](C)N)c(OC)cc1I,12,13,2,-1,-4,-13
O=c1[nH]c(=S)n(Cc2ccc(F)cc2)c(O)c1C=NCC1CCCO1 (stereo not given),4,-4,0,-4,10,-6
O=S(=O)(c1cccc(C(F)(F)F)c1)N1Cc2ccccc2-n2nncc2C1,-5,1,2,-12,-12,21
C[N+]1(C)C2CCC1CC(OC(=O)C(CO)c1ccccc1)C2 (stereo not given),-6,-15,0,-7,-38,101*
